Drawing on PubChem BioAssay (NCI), this text covers growth for eight compounds.

The panel holds about 83,000 compounds, 20% with a hit somewhere; the sample as a whole holds those more often.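 Treatment: one concentration, 48 hours, 96-well format. Scoring: percent growth, with anything below 10 considered active.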 Unmarked numbers belong to inactive results. Calls of active or inactive are those of the source.

Test systems include SK-MEL-2 melanoma; EKVX NSCLC; SN12C renal; UO-31 renal; TK-10 renal; ACHN renal; CAKI-1 renal; A498 renal; CCRF-CEM leukemia; MOLT-4 leukemia; SR leukemia; RPMI-8226 leukemia; OVCAR-8 ovarian; OVCAR-5 ovarian; OVCAR-4 ovarian; SK-OV-3 ovarian; IGROV1 ovarian; OVCAR-3 ovarian; HS 578T breast; NCI/ADR-RES ovarian.
Holding throughout (assay): NCI-60 one-dose screen, 48 h (100 = growth as untreated, 0 = no growth, -100 = all killed)
Conditions in all cases: 10 µM unless noted

For the compound `O=C1/C(=C2\SC(=S)N(C3CC3)C2=O)SC(=S)N1C1CC1`, the growth with SK-MEL-2 melanoma was 102%; in the assay with EKVX NSCLC it was 95.9%; in the assay on SN12C renal, 92.5%; in the assay on UO-31 renal it was 77.4%; with TK-10 renal, 108%; in the assay with ACHN renal it was 97%. Besides, the growth with CAKI-1 renal was 91.3%; in the assay on A498 renal, 106%; in the assay with CCRF-CEM leukemia, 105%; with MOLT-4 leukemia it was 103%; in the assay on SR leukemia, 105%; in the assay with RPMI-8226 leukemia, 102%. In addition, the growth with OVCAR-8 ovarian was 103%; with OVCAR-5 ovarian it was 98.5%; with OVCAR-4 ovarian it was 97.2%; with SK-OV-3 ovarian, 109%; in the assay with IGROV1 ovarian, 95.5%; in the assay on OVCAR-3 ovarian it was 107%. Moreover, the growth was 97.4% with HS 578T breast and 102% in the assay on NCI/ADR-RES ovarian.
`O=C(Nc1ccccc1[N+](=O)[O-])c1ccc(Cl)c(Cl)c1`: the growth with SK-MEL-2 melanoma was 95.6%; with EKVX NSCLC it was 85.3%; with SN12C renal it was 94.7%; with UO-31 renal, 71.1%; in the assay on TK-10 renal, 124%; in the assay with ACHN renal, 94.7%. For the same compound, the growth in the assay on CAKI-1 renal was 92.8%; in the assay on A498 renal, 58.7%; in the assay with CCRF-CEM leukemia, 106%; with MOLT-4 leukemia, 96.7%; with SR leukemia, 92.3%; in the assay with RPMI-8226 leukemia, 90.1%. In addition, the growth is 95.5% in the assay with OVCAR-8 ovarian; 111% in the assay on OVCAR-5 ovarian; 81.4% with OVCAR-4 ovarian; 94.9% in the assay on SK-OV-3 ovarian; 87.2% with IGROV1 ovarian; 97% with OVCAR-3 ovarian. The values for the growth with HS 578T breast and in the assay on NCI/ADR-RES ovarian were 87.8% and 87.2%, respectively.
In the case of `O=C(CC(=O)Nc1cccc(C(=O)O)c1)Nc1cccc(C(=O)O)c1`, the growth was 90.7% with SK-MEL-2 melanoma; 101% with EKVX NSCLC; 102% with SN12C renal; 88.5% with UO-31 renal; 102% in the assay on TK-10 renal; 91.6% with ACHN renal. Besides, the growth was 86.5% in the assay with CAKI-1 renal; 104% in the assay on A498 renal; 94.2% in the assay on CCRF-CEM leukemia; 103% in the assay on MOLT-4 leukemia; 96% with SR leukemia; 100% in the assay with RPMI-8226 leukemia. In addition, the growth was 107% with OVCAR-8 ovarian; 101% in the assay with OVCAR-5 ovarian; 97.8% in the assay with OVCAR-4 ovarian; 106% with SK-OV-3 ovarian; 109% in the assay on IGROV1 ovarian; 113% with OVCAR-3 ovarian. In addition, the growth with HS 578T breast is 100%; in the assay on NCI/ADR-RES ovarian, 106%.
Take `CC1=C2[C@@H](CC1)[C@]1(C)O[C@@](c3ccccc3)(C[C@H]1OC(=O)CO)[C@H]2OC(=O)/C=C/c1ccccc1`: the growth with SK-MEL-2 melanoma was 91.9%; in the assay on EKVX NSCLC, 83.4%; in the assay with SN12C renal it was 41.4%; with UO-31 renal it was -8.71% (active); with TK-10 renal, 111%; in the assay with ACHN renal, 2.46% (active). Besides, the growth in the assay on CAKI-1 renal was 72.2%; in the assay with A498 renal, -78.1% (active); in the assay on CCRF-CEM leukemia, 77.5%; with MOLT-4 leukemia, 70.8%; with SR leukemia it was 68.8%; in the assay on RPMI-8226 leukemia, 77.7%. The growth in the assay on OVCAR-8 ovarian is 10.3%; in the assay on OVCAR-5 ovarian it was 108%; with OVCAR-4 ovarian, 5.56% (active); with SK-OV-3 ovarian it was 119%; in the assay on IGROV1 ovarian it was 108%; in the assay on OVCAR-3 ovarian it was 97.6%. The growth was -10.2% (active) with HS 578T breast and 2.86% (active) with NCI/ADR-RES ovarian.
`COc1ccc(/C=C(/C(=O)n2cnnn2)c2cc(OC)c(OC)c(OC)c2)cc1`: the growth is 57.6% with SK-MEL-2 melanoma; 46.5% in the assay with EKVX NSCLC; 42.6% in the assay on SN12C renal; 42.4% in the assay on UO-31 renal; 44.9% in the assay with TK-10 renal; 48% in the assay with ACHN renal. Further, the growth in the assay on CAKI-1 renal was 36.1%; with A498 renal it was 1.86% (active); with CCRF-CEM leukemia it was 5.78% (active); in the assay with MOLT-4 leukemia, 40.5%; in the assay with SR leukemia it was 14.8%; in the assay on RPMI-8226 leukemia, 3.48% (active). Also, the growth is 22.1% in the assay on OVCAR-8 ovarian; 41.2% in the assay on OVCAR-5 ovarian; 60.6% in the assay with OVCAR-4 ovarian; 14.6% with SK-OV-3 ovarian; 41.4% with IGROV1 ovarian; 1.46% (active) in the assay on OVCAR-3 ovarian. The growth is 13.5% in the assay with HS 578T breast and 12.2% in the assay with NCI/ADR-RES ovarian.
Turning to `CC1(C)N=C(N)N=C(N)N1c1ccc(CCCCc2ccccc2)c(Cl)c1`, the growth is 4.71% (active) with SK-MEL-2 melanoma; 53% in the assay with EKVX NSCLC; 11% in the assay with SN12C renal; 49.5% with UO-31 renal; 15.9% with TK-10 renal; 18.8% in the assay with ACHN renal. Also, the growth with CAKI-1 renal is 14.1%; in the assay with A498 renal, 54.5%; with CCRF-CEM leukemia, 13.2%; in the assay with MOLT-4 leukemia it was 1.8% (active); in the assay on SR leukemia it was -8.35% (active); in the assay with RPMI-8226 leukemia, 4.29% (active). Further, the growth in the assay with OVCAR-8 ovarian was 26.1%; in the assay with OVCAR-5 ovarian, 28.5%; with OVCAR-4 ovarian, 20.6%; in the assay with SK-OV-3 ovarian it was 38.1%; in the assay with IGROV1 ovarian it was -24.4% (active); in the assay on OVCAR-3 ovarian, -10.6% (active). The growth in the assay with HS 578T breast is 36.4%; in the assay with NCI/ADR-RES ovarian, 54.8%.
Turning to `Cn1c(=O)c2[nH]c(SCC(=O)Nc3ccc(C(=O)/C=C/c4ccccc4Cl)cc3)nc2n(C)c1=O`, the growth in the assay on SK-MEL-2 melanoma is 126%; in the assay with EKVX NSCLC it was 87.9%; in the assay on SN12C renal, 97.7%; with UO-31 renal, 92.7%; with TK-10 renal, 104%; in the assay on ACHN renal, 99%. The growth in the assay on CAKI-1 renal was 98.1%; with A498 renal, 85.6%; with CCRF-CEM leukemia, 79.5%; in the assay on MOLT-4 leukemia, 87.4%; with SR leukemia, 78.1%; in the assay on RPMI-8226 leukemia, 82.2%. The growth in the assay on OVCAR-8 ovarian is 95%; in the assay with OVCAR-5 ovarian it was 101%; in the assay with OVCAR-4 ovarian it was 88.3%; in the assay with SK-OV-3 ovarian, 97.3%; in the assay on IGROV1 ovarian, 100%; in the assay on OVCAR-3 ovarian, 94.7%. The figures for the growth in the assay with HS 578T breast and in the assay on NCI/ADR-RES ovarian were 95.5% and 101%, respectively.
In the case of `Fc1ccc(Cn2cc(CSc3nc4ccccc4o3)nn2)cc1`, the growth was 99.1% in the assay with SK-MEL-2 melanoma; 108% with EKVX NSCLC; 96.5% in the assay on SN12C renal; 83.6% in the assay on UO-31 renal; 95.7% in the assay with TK-10 renal; 102% with ACHN renal. The growth in the assay with CAKI-1 renal is 91.3%; in the assay on A498 renal, 98%; with CCRF-CEM leukemia, 100%; in the assay on MOLT-4 leukemia it was 92.7%; in the assay on SR leukemia, 103%; with RPMI-8226 leukemia, 105%. Further, the growth was 102% in the assay with OVCAR-8 ovarian; 100% with OVCAR-5 ovarian; 98.9% in the assay with OVCAR-4 ovarian; 91.3% in the assay with SK-OV-3 ovarian; 98.8% in the assay on IGROV1 ovarian; 98.5% in the assay with OVCAR-3 ovarian. The growth with HS 578T breast was 105%; in the assay with NCI/ADR-RES ovarian it was 109%.
